Results on 95 molecules are retold here after PubChem BioAssay AID1851 (National Center for Advancing Translational Sciences (NCATS), 2009).

Each structure is given as a SMILES string. Several values for one entry are separate records, joined by “and”; a condition that tells them apart may be missing. Equal values may be shown once. In all, about 16,000 compounds went through this assay and about 5,800 (36%) were called active. Not shown: some 23% with an inconclusive outcome. Calls come from the whole dose curve; as a rule, active = well fitted curve in the direction sought with a large enough effect; inconclusive = small, poorly fitted or top-dose-only effect, or effect the other way; inactive = no such curve, though single readings can be large or run the other way. Some of the results follow. More than one record can exist for a structure, and the calls need not agree.
% is set by controls: 0 for no effect and ±100 for the full control effect.

The target of the assay is Cytochrome P450 2C19 (Homo sapiens) (UniProt P33261). The experiment in a line: Cytochrome panel assay with activity outcomes. The conditions noted are these: recombinant CYP, pro-luciferin dealkylation, luminescence, p450-cyp2c19; series mostly up to 57.1 µM.
Sequence of Cytochrome P450 2C19 (Homo sapiens) (P33261 whole entry, looked up): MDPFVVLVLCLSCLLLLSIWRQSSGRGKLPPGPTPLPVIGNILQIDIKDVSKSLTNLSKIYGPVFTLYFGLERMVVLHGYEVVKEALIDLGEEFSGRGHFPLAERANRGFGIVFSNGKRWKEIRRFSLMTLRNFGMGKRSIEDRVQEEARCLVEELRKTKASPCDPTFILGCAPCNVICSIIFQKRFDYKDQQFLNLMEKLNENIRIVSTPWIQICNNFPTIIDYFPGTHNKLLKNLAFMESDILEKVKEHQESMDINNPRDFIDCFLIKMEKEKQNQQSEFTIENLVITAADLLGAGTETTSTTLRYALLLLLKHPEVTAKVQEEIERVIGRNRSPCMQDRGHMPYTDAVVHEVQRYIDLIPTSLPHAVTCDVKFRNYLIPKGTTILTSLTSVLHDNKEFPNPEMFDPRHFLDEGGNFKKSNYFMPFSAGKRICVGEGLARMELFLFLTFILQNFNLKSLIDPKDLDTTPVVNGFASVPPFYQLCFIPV
In general, AC50 refers to the midpoint of the concentration-response curve, whichever way the signal moves. Take `CCCN[C@@H]1CCc2c(OC)cccc2[C@@H]1C`: the AC50 entry was “inactive”.

As for `CP(=O)(O)CCCN`, the AC50 result is “inactive”. For the molecule `Cc1[nH]c2ccc(O)cc2c1CCN`, the AC50 result is “inactive and 7.94 µM (active)”. Turning to `CC(N)Cc1ccccc1Sc1ccc(O)cc1` (stereo not given), the AC50 is 15800 nM (active).

With `CC(C)C[C@H](NP(=O)(O)O[C@@H]1O[C@@H](C)[C@@H](O)[C@@H](O)[C@H]1O)C(=O)N[C@@H](Cc1c[nH]c2ccccc12)C(=O)O`, the AC50 result was “inactive”.

As to `CCOP(=O)(OCC)c1nc(/C=C/c2ccccc2)oc1NCc1ccccc1`, the AC50 is 2240 nM (active). As for `CCCCCC[C@H]1C(=O)O[C@H](C)[C@H](NC(=O)c2cccc(NC=O)c2O)C(=O)O[C@@H](C)[C@H]1OC(=O)CC(C)C`, the activity, negative = inhibition was -28% [at 25.6 µM] (inactive).

In the case of `CCCN(CCC)C1Cc2cc(OC)c(OC)cc2C1`, the AC50 result was “inactive”. For `O=c1[nH]oc2c1CCNC2`, the AC50 result is “inactive”. For `O=C(Cn1ncc2ccsc2c1=O)N1CCC2(CC1)OCCO2`, the AC50 is 22400 nM (active). `NCCc1c[nH]c2ccc(C(N)=O)cc12`: the AC50 entry was “inactive”. `COc1ccc2c(c1)C13CCCC[C@@H]1C(C2)N(C)CC3` (stereo not given in full): the AC50 result was “inactive”. For the molecule `C=C(C)[C@H]1Cc2c(ccc3c2O[C@H]2COc4cc(OC)c(OC)cc4[C@@H]2C3=O)O1`, the AC50 was 2510 nM (active). For `Cc1nc(N)sc1CCN`, the AC50 result is “inactive”. As for `CC(C)CN1CC2(CCN(C(=O)c3ccncc3)CC2)C1`, the AC50 entry was “inactive”.

Turning to `C[C@H](N)[C@H](O)c1ccc(O)c(O)c1`, the AC50 entry was “inactive”. For the molecule `CN(C)CCC=C1c2ccccc2CCc2ccccc21`, the AC50 result is “inactive”. For the molecule `CNC(C)Cc1ccccc1Sc1ccc(O)cc1` (stereo not given), the AC50 was 10000 nM (active). In the case of `COc1ccc(C[C@@H]2NC[C@H](O)[C@@H]2OC(C)=O)cc1`, the AC50 entry is “inactive”.

In the case of `C[N+](C)(C)[C@H](Cc1c[nH]c(=S)[nH]1)C(=O)O`, the activity, negative = inhibition is -22.8% [at 11.4 µM] (inactive). On to `O=NN(Cc1ccc(Cl)cc1)[C@@H](C(=O)O)c1ccccc1`, for which the half-maximal activity concentration (AC50) was 398 nM (active). In the case of `Clc1cccc(N2CCNCC2)c1`, the AC50 result is “inactive”. As for `CC1=NN=C(c2ccc(N)cc2)c2cc3c(cc2C1)OCO3`, the AC50 result is “inactive and 7.94 µM (active)”. On to `CSCC[C@@H](N)P(C)(=O)O`, for which the activity, negative = inhibition is 29.3% [at 11.4 µM] (inactive). `O=C(O)c1cc[c]([Hg][S]c2ncnc3nc[nH]c23)cc1`: the AC50 is 631 nM (active).

With `CNC[C@H](O)c1ccc(OC(=O)C(C)(C)C)c(OC(=O)C(C)(C)C)c1`, the AC50 entry was “inactive”. With `CCCn1c(C)c(C(=O)c2ccc3ccccc3c2)c2ccccc21`, the AC50 is 2000 nM (active).

Regarding `C=C[C@]12CN(C)[C@H]3C1[C@@]1(C(=O)Nc4ccccc41)[C@H]1C[C@H]2[C@H]3CO1`, the activity, negative = inhibition is 12.4% [at 25.6 µM] (inactive). In the case of `COC(=O)c1cc2c(cn1)[nH]c1ccccc12`, the half-maximal activity concentration (AC50) was 3980 nM (active). As to `COc1cc(C=C(C#N)C#N)cc(O)c1O`, the AC50 result was “inactive”. Regarding `Cc1ccc(S(=O)(=O)N[C@@H](CCCCN)C(=O)CCl)cc1`, the AC50 result was “inactive”.

With `NC[C@H](O)c1ccc(O)cc1`, the AC50 entry is “inactive”. For the molecule `Cc1nc2ccccc2cc1C[N+]12CN3CN(CN(C3)C1)C2`, the activity, negative = inhibition is -23.7% [at 11.4 µM] (inactive).

With `C[C@]12CC[C@H](O)CC1=CC[C@@H]1[C@H]2CC[C@]2(C)C(=O)CC[C@H]12`, the AC50 result is “inactive”. Same read-out and setting: next, `O=C(CNS(=O)(=O)c1cccs1)N1CCC2(CC1)OCCO2`: 7080 nM (active); `C[C@@]12CC[C@H]3[C@@H](CCC4=CC(=O)CC[C@]43C)[C@H]1CC[C@H]2C(=O)CO`: “inactive”. Consider `CCOC(=O)c1c(NC(=O)C(c2ccccc2)c2ccccc2)sc2c1C1CCN2CC1`, for which the AC50 was 3550 nM (active). Still for that read-out and setting: under `CN(C(=O)Cc1ccc(Cl)c(Cl)c1)[C@@H](CN1CCCC1)c1cccc(OCC(=O)O)c1` stands “inactive”; under `O=C(CNS(=O)(=O)c1ccc(Br)s1)N1CCC2(CC1)OCCO2`, 2820 nM (active). On the same count and under the same terms, under `CC(=O)NBr` stands “inactive”; under `NC(=O)CN1CCCC1=O`, “inactive”; under `CC[C@@H](CO)Nc1nc(NCc2ccccc2)c2ncn(C(C)C)c2n1`, “inactive”.

Take `COc1ccccc1CN1CC[C@@]2(CCCN(C(=O)Oc3ccccc3)C2)C1`: the AC50 result is “inactive”. For the molecule `CCN(CC)C(=O)N[C@@H]1C[C@H]2c3cccc4[nH]cc(c34)C[C@@H]2N(C)C1`, the AC50 entry was “inactive”. With `O=C(Nc1ccc(F)cc1F)c1cccnc1Oc1cccc(C(F)(F)F)c1`, the AC50 was 1260 nM (active). Same read-out and setting: next, `COc1ccc2[nH]c3c(c2c1)CCNC3`: “inactive”; `CN[C@H](Cc1ccccc1)c1cccc(OC)c1O`: 2000 nM (active); `NC(N)=NS(=O)(=O)c1ccc(N)cc1`: “inactive”. On to `CC[C@@H]1CN2CCc3cc(OC)c(OC)cc3[C@H]2C[C@@H]1C[C@@H]1NCCc2cc(O)c(OC)cc21`, for which the AC50 result was “inactive”. Consider `CNC[C@H](O)c1ccc(O)cc1`, for which the AC50 entry is “inactive”.

With `CC(O)(CS(=O)(=O)c1ccccc1)C(=O)Nc1cccc(C(F)(F)F)c1` (stereo not given), the AC50 was 2240 nM (active). `O=C(NCP(=O)(O)O)c1cccnc1`: the activity, negative = inhibition is 26.5% [at 11.4 µM] (inactive). With `CCCn1c(=O)c2[nH]c(C3CCCC3)nc2n(CCCOC(=O)c2ccc(S(=O)(=O)F)cc2)c1=O`, the AC50 entry is “inactive”. Take `C[C@H](N)Cc1c[nH]c2ccc(O)cc12`: the AC50 result was “inactive”. On to `C[N+]1(C)C2CC(OC(=O)C(CO)c3ccccc3)CC1[C@@H]1O[C@H]21` (stereo not given in full), for which the AC50 result is “inactive”. With `Cc1cc[c]([Sb]2[O][C@H]([C@H](O)[C@H](O)C(=O)O)[C@@H](CO)[O]2)cc1`, the activity, negative = inhibition was 30.4% [at 11.4 µM] (inactive). Turning to `CN1CCC(c2c[nH]c3ccc(O)cc23)CC1`, the AC50 entry was “inactive”.

With `O=[N+]([O-])c1cc(-c2ccc([As](=O)(O)O)cc2)ccc1[As](=O)(O)O`, the activity, negative = inhibition is 22.9% [at 11.4 µM] (inactive). Turning to `O=C(O)[C@@H]1[C@H](C(=O)O)[C@]2(Cl)C(Cl)=C(Cl)[C@@]1(Cl)C2(Cl)Cl`, the activity, negative = inhibition is -2.94% [at 11.4 µM] (inactive).

Turning to `O=c1c(O)c(-c2ccc(O)c(O)c2)oc2cc(O)cc(O)c12`, the AC50 result was “inactive”.

With `COC1(CS(=O)c2ccccc2)CCN(CCc2c[nH]c3ccc(F)cc23)CC1` (stereo not given), the AC50 entry was “inactive”. Take `Cc1ncsc1CCCl`: the AC50 was 7940 nM (active).

As to `NC[C@@H](CC(=O)O)c1ccc(Cl)cc1`, the AC50 result is “inactive”. In the case of `O=P(O)(O)c1ccccc1` (tested in a mixture with another compound), the activity, negative = inhibition was 41.3% [at 11.4 µM] (inactive).

As for `CCOC(C(=O)OCCCN(CC)CC)(c1ccccc1)c1ccccc1`, the AC50 result was “inactive”. As to `COc1cccc(-n2c(O)c(C=NCCN3CCOCC3)c(=O)[nH]c2=O)c1`, the AC50 result was “inactive”. `CCN1C[C@@]2(COC)CC[C@H](O)[C@@]34[C@@H]2C[C@@H]([C@@H]13)[C@]1(O)C[C@@H](OC)C2C[C@H]4[C@H]1[C@H]2OC(C)=O`: the AC50 result was “inactive”. Take `C[C@@H]1O[C@H](C[N+](C)(C)C)CS1`: the AC50 entry was “inactive”.

Turning to `C[N+]1(C)[C@@H]2CC[C@H]1CC(OC(=O)[C@@H](CO)c1ccccc1)C2` (stereo not given in full), the AC50 result is “inactive”. For the molecule `C[C@H](N)[C@@H](O)c1ccccc1`, the activity, negative = inhibition was 20.9% [at 25.6 µM] (inactive). `O=c1c2ccccc2c2ccccc2c(=O)n1-c1cc2c3ccccc3ccc2c2ccccc12`: the AC50 is 158 nM (active). With `C=CCO[C@@H](Cn1ccnc1)c1ccc(Cl)cc1Cl`, the AC50 was 10 nM (active). With `N[C@@H](Cn1cc(I)c(=O)[nH]c1=O)C(=O)O`, the AC50 result was “inactive”. Turning to `Cc1ccccc1OCCN=Cc1c(O)n(C)c(=O)n(C)c1=O`, the AC50 was 10000 nM (active). As for `COc1cc2c3cc1Oc1cc(ccc1O)C[C@@H]1c4c(cc(OC)c(O)c4Oc4cccc(c4)C[C@H]3N(C)CC2)CC[N+]1(C)C`, the activity, negative = inhibition is 1.07% [at 25.6 µM] (inactive). As for `Oc1ccc2c3c1O[C@H]1c4c(c5ccccc5n4Cc4ccccc4)C[C@]4(O)[C@H](C2)N(CC2CC2)CC[C@@]314`, the AC50 result was “inactive”.

Take `CCOC(=O)c1ncn2c1CN(C)C(=O)c1cc(F)ccc1-2`: the AC50 is 1580 nM (active). Take `O=C(Nc1cccc(F)c1)N1CC2(CCN(C(=O)Oc3ccccc3)CC2)C1`: the AC50 entry is “inactive”. In the case of `CCCN(CCC)[C@@H]1CCc2cccc(O)c2C1`, the AC50 entry was “inactive”. Turning to `O=C(O)[C@@H]1C[C@H]1[C@@H](NP(=O)(c1ccccc1)c1ccccc1)c1ccccc1`, the AC50 result was “inactive”. Regarding `COc1cc(C[C@H](C)N)c(OC)cc1I`, the AC50 result is “inactive”. In the case of `CP(=O)(O)C1=CCNCC1`, the AC50 result was “inactive”. For `CC(O)(CS(=O)(=O)c1cccc(C(F)(F)F)c1)C(=O)Nc1cccc(C(F)(F)F)c1` (stereo not given), the AC50 is 2510 nM (active). For `CCCCc1ccc(C(=O)O)nc1`, the AC50 result was “inactive”. The same measure, in the same setting: under `CCCn1c(C)c(C(=O)c2cccc3ccccc23)c2ccccc21` stands 10000 nM (active). Turning to `O=c1[nH]c(=O)n([C@H]2C[C@H](O)[C@H](CO)O2)cc1/C=C\Br`, the AC50 result is “inactive”. As for `CCc1cc2c(nc1CC)CCN(CC/C(C)=N/OC)C2`, the activity, negative = inhibition was 6.29% [at 11.4 µM] (inactive). As for `CC(O)(CS(=O)(=O)c1cccc(C(F)(F)F)c1)C(=O)Nc1ccc(C(F)(F)F)cc1` (stereo not given), the AC50 is 794 nM (active). In the case of `CCOC(=O)c1ncn2c1[C@H]1CCCN1C(=O)c1cc(OC)ccc1-2`, the AC50 entry is “inactive”. On to `CCN1C[C@]2(C)CC[C@H](O)[C@@]34[C@@H]5CC6[C@@H](OC)C[C@@](O)([C@@H]5[C@@H]6O)[C@H](C[C@@H]23)[C@H]14`, for which the AC50 result is “inactive”. As to `C[C@@]12CC[C@H]3[C@@H](CCC4=C(O)C(=O)CC[C@]43C)[C@H]1CCC2=O`, the AC50 result was “inactive”. `N[C@H](CCCCCP(=O)(O)O)C(=O)O`: the AC50 entry was “inactive”. For `N[C@@H](CP(=O)(O)O)C(=O)O`, the activity, negative = inhibition was 9.32% [at 11.4 µM] (inactive). In the case of `COc1ccc(NC(=O)N2CCCC3(CCN(C(=O)Oc4ccccc4)CC3)C2)cc1`, the AC50 result is “inactive”. In the case of `NN=C(N)N`, the AC50 entry was “inactive”.
